Calls of active or inactive are those of the source. The calls were made as follows: active = hit-call score of the fitted dose curve at least 0.9, where 1 is the maximum; inactive = score below 0.9.

In the test the target is Peroxisome proliferator-activated receptor gamma (Homo sapiens) (UniProt P37231). Kind of test: ERF_US_NR_hPPARG: Eurofins (ERF) Nuclear Receptor (NR) Cell Based Protein-Protein Interaction LeadHunter Assay for human Peroxisome Proliferator-activated Receptor-gamma (PPARg) Agonism. How it is done:
ERF_US_NR_hPPARG is a cell-based, single-readout assay that uses extracted gene-proteins in a cell-line assay. Measurements were taken 5 hours after chemical dosing in a 384-well plate. See PPARgamma Human NHR Cell Based Agonist Protein-Protein Interaction Assay, DiscoverX.ERF_US_NR_hPPARG is an assay component calculated from the ERF_US_NR_hPPARG assay. It is designed to measure […] using a type of binding reporter as detected by scintillation counting with radiometry technology.Data from the assay component ERF_US_NR_hPPARG was analyzed at the assay endpoint, ERF_US_NR_hPPARG, in the positive analysis fitting direction relative to DMSO as the negative control and baseline of activity. Using a type of binding reporter, gain-of-signal activity can be used to understand changes in binding as they relate to gene PPARG. To generalize the intended target to other relatable targets, this assay endpoint is annotated to the nuclear receptor intended target family, where the subfamily is non-steroidal.
Cells were seeded in a total volume of 20 uL into white walled, 384-well microplates and incubated at 37C overnight prior to testing.Briefly, intermediate dilution of sample stocks was performed to generate 5X sample in assay buffer. 5 uL of 5X sample was added to cells and incubated at 37C for 300 minutes. […] The results are expressed as a percent efficacy of the control ligand.

Chain of Peroxisome proliferator-activated receptor gamma (Homo sapiens) (P37231 whole entry, looked up): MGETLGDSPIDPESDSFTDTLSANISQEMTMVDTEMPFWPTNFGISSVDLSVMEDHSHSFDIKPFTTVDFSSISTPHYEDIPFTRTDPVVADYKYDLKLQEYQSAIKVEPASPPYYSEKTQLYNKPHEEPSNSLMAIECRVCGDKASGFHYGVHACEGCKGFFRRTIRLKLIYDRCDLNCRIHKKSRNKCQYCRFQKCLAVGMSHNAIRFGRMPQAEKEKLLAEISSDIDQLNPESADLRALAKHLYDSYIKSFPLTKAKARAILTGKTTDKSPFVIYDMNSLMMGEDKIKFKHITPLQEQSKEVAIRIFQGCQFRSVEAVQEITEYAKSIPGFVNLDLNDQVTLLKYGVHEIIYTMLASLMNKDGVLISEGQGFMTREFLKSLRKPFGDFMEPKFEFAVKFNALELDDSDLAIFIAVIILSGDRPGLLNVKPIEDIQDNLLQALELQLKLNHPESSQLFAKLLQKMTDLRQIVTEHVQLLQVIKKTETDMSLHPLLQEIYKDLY

As to `O=S(=O)(O)C(F)(F)C(F)(F)C(F)(F)C(F)(F)C(F)(F)C(F)(F)C(F)(F)C(F)(F)F`, the compound was classed as inactive.

For the origin of these results see PubChem BioAssay AID2284364 (EPA ToxCast).
